Assay results from PubChem BioAssay AID540308 (The Scripps Research Institute Molecular Screening Center, 2011).
Where “and” joins values, the source holds several entries; their conditions need not be identical. Equal entries are not always repeated. In all, about 360,000 compounds went through this assay and about 3,500 (0.97%) were called active.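 How the source made its calls: active means activation above a per-plate cutoff, the mean activation of sample wells on that plate plus 3 SD (cut at about 8% in these data); inactive means the rest.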 The sample as a whole holds a higher share of actives than the screen did. A structure can be active in one record and inactive in another.

These compounds were tested against Melanocortin receptor 4 (Homo sapiens) (UniProt P32245) (assay: activators of MC4R beta-arrestin recruitment – cell-based, luminescence, agonist arm of biased-ligand search, primary screen (AID 540308)). Conditions: U2OS MC4R beta-arrestin complementation, at 8.9 µM, stronger effect = higher value, percent of melanotan II response, DMSO zero.
Chain of Melanocortin receptor 4 (Homo sapiens) (P32245 whole entry, looked up): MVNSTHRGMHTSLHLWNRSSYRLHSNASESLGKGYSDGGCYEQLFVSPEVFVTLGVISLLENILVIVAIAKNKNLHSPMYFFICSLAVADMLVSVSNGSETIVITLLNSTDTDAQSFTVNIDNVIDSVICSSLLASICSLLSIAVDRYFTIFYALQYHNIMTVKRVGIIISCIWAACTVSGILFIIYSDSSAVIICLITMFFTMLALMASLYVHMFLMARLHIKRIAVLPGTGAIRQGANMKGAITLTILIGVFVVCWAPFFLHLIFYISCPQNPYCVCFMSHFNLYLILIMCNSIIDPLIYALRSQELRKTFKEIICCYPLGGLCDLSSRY

Compound	activation
O=C(NCc1ccccc1Cl)c1csc([C@@H]2O[C@H](CO)[C@@H](O)[C@H]2O)n1	-0.25% (inactive)
CC1(C(=O)NCc2ccco2)Cc2c(-c3ccc4c(c3)OCO4)ccnc2O1 (configuration not stated)	0.01% (inactive)
CC1(C(=O)NS(=O)(=O)c2ccccc2)CCN1C(=O)C/C=C/c1ccccc1 (configuration not stated)	-2.25% (inactive)
CCOC(=O)C1=C(O)/C(=C/c2ccc(OCC(=O)Nc3ccc(C)cc3)cc2)N=C1C	16.8% (active)
CNc1cncc(-c2cccc(C(=O)N3CCOCC3)c2)n1	-2.12% (inactive)
CCCCC(=O)N(C)c1c(CC)nc2c(OCc3ccc(Cl)cc3Cl)cccn12	0.75% (inactive)
CCOc1ccc(NC(=O)COc2ccc(C(=O)N3CCC(C(N)=O)CC3)cc2OC)cc1	-1.74% (inactive)
COc1ccc(C2CC(c3cccc(OC)c3)=NN2c2ccc(S(N)(=O)=O)cc2)cc1 (configuration not stated)	-0.4% (inactive)
COc1ccc(CCCNC(=O)C2Cc3c(-c4cccc(C(N)=O)c4)ccnc3O2)cc1 (configuration not stated)	-1.12% (inactive)
CC1(C(=O)NCc2ccc(F)c(F)c2)Cc2c(-c3ccc4c(c3)OCO4)ccnc2O1 (configuration not stated)	-2.86% (inactive)
CN1CCN(C(=O)c2ccc(-c3cc4nc(NCc5cccnc5)n(C)c(=O)c4s3)cc2)CC1	-1.19% (inactive)
Cc1ccc(C(=O)Nc2c(C#N)c(C)c(C)n2Cc2ccccc2)cc1	0.7% (inactive)
COc1ccc(Cn2c(C)c(C)c(C#N)c2NC(=O)Nc2ccc(F)cc2)cc1	9.65% (active)
COc1ccc(C(C)(NC(C)=O)c2nc(-c3ccc(S(C)(=O)=O)cc3)cs2)cc1 (configuration not stated)	-1.32% (inactive)
OCCN1CCN(c2ncnc3c2ncn3[C@H]2CN(Cc3ccco3)C[C@@H](CO)O2)CC1	-0.69% (inactive)
COc1ccc(Cc2nnc(NC(=O)c3cc(OC)c(OC)c(OC)c3)s2)cc1OC	0.62% (inactive)
Cc1cccc(CNC(=O)c2sc(=O)n(Cc3ccccc3C)c2C)c1	0.16% (inactive)
O=C(Cc1ccc(-c2ccccc2)cc1)NC(c1ccccc1)c1ccccc1	9.56% (active)
O=C(Nc1cccc(Cc2ccccc2)c1)Nc1ccc2nc([C@@H]3O[C@H](CO)[C@@H](O)[C@H](O)[C@H]3O)[nH]c2c1	-0.22% (inactive)
Cc1ccc(Sc2ccc(NC(=O)c3ccc(F)cc3)cc2C#N)cc1	17% (active)
O=C(COC(=O)c1cccc(Br)c1)Nc1cccc2c1C(=O)c1ccccc1C2=O	22.1% (active)
O=C(Nc1cccc(C(F)(F)F)c1)c1ccc(N2CCNCC2)c([N+](=O)[O-])c1	-2.39% (inactive)
Cn1c(-c2ccc(F)cc2)cnc1SCC(=O)NCc1ccco1	-1.34% (inactive)

Compound	activation
CCC(=O)c1ccc(OCC(=O)Nc2ccc(N3CCCCC3)cc2)cc1	3.06% (inactive)
CCN(c1ccccc1)S(=O)(=O)c1ccc(NC(=O)C(C)(C)C)cc1	-0.35% (inactive)
Cc1cc(Br)ccc1NC(=O)CCCOc1cc(=O)n(C)c2ccccc12	-1.42% (inactive)
OC(c1ccc(F)cc1)c1ncc(-c2cccc(C(F)(F)F)c2)[nH]1 (configuration not stated)	1.88% (inactive)
CCN1CCN(CCNC(=O)c2ccc3c(c2)NC(=O)/C(=C\c2cccc(Cl)c2)S3)CC1	-0.09% (inactive)
CCCCc1ccc(S(=O)(=O)NC(=O)C2(C)CCN2C(=O)c2ccccc2)cc1 (configuration not stated)	0.97% (inactive)
CCOCc1nnc(NC(=O)CSc2ccc(C)cc2)s1	-1.16% (inactive)
CCc1nnc(NC(=O)CSCc2cc(=O)n3cc(C)sc3n2)s1	-1.4% (inactive)
CC(=O)c1sc(NC(=O)CCCOc2ccccc2C)nc1C	9.6% (active)
O=C(CCC(=O)Nc1ccccc1)N/N=C/c1ccccc1F	-0.29% (inactive)
O=C(Nc1ccc(Cl)cc1)C1Cc2c(-c3ccc4c(c3)OCO4)ccnc2O1 (configuration not stated)	1.36% (inactive)
CC(C)Oc1cc(F)ccc1-c1cc(C(=O)Nc2cccc(Cl)c2)[nH]n1	0.52% (inactive)
CCc1cccc(NC(=S)N(CCN(C)C)C2CCN(C(C)C)CC2)c1	-0.19% (inactive)
CCc1nc2ccc(C(=O)Nc3ccc(OC)c(OC)c3)cn2c1N(C)C(=O)c1cccc(OC)c1	-1.68% (inactive)
COc1ccc(-c2ccc(C(=O)NCCN3CCOCC3)c3occc23)c(C)c1	-2.32% (inactive)
CC1(C(=O)NS(=O)(=O)Cc2cccc(Cl)c2)CCN1C(=O)Cc1ccc(Cl)cc1Cl (configuration not stated)	1.12% (inactive)
N#Cc1ccc(-c2ccc3nccn3c2)cc1	-0.91% (inactive)
COc1ccc(CN(Cc2ccc(OC)cc2)C(=O)c2cccs2)cc1	-3.4% (inactive)
O=C(COC(=O)c1ccccc1Cl)NC1CCCCCCC1	-2.78% (inactive)
COc1ccccc1N1CCN(C(=O)c2cn(-c3ccccc3)nc2-c2cccnc2)CC1	0.24% (inactive)
O=C(CCc1ccccc1Cl)Nc1ccc(S(=O)(=O)Nc2nccs2)cc1	-1.67% (inactive)
CCC(=O)c1cc2c(cc1NC(=O)c1cccs1)OCCO2	23.2% (active)
OC[C@@H]1CN(Cc2ccc(Cl)cc2)C[C@H](n2cnc3c(NCc4ccncc4)ncnc32)O1	0.2% (inactive)

Compound	activation
CC(=O)Nc1cccc(-c2ccnc3c2CC(C)(C(=O)NCc2ccccc2)O3)c1 (configuration not stated)	-1.6% (inactive)
CCOC(=O)C1(C)CCCN(C(=O)c2ccc(N(C)C)cc2)C1 (configuration not stated)	-1.51% (inactive)
C/C(=N\NC(=O)COc1c(C)cccc1C)c1cccs1	12.1% (active)
CN(C)CCN(C(=O)C1=COCCO1)c1nc2ccc(Cl)cc2s1	1.13% (inactive)
CCc1nc2c(OCCOc3ccccc3)cccn2c1N(C=O)Cc1ccc(OC)cc1	-1.25% (inactive)
COc1cccc(CNCCc2c[nH]c3ccccc23)c1OCc1ccccc1F	10.3% (active)
COCCCNC(=O)c1ccc(-c2c(C)noc2C)c2ccoc12	-0.44% (inactive)
COc1ccc(NC(=O)CN(C)C(=O)c2ccc(COc3ccccc3)o2)cc1	-0.54% (inactive)
COc1cccc(-c2ccc3c(c2)N(Cc2ccccc2OC)C(=O)C(C)S3)c1 (configuration not stated)	0.04% (inactive)
COc1cccc(NC(=O)Nc2ccc(F)cc2)c1	1.45% (inactive)
COc1cc(NC(=O)c2ccc(-c3csc(C)n3)cc2)c(OC)cc1Cl	9.13% (active)
COc1cccc(CNc2nc3cc(-c4csc5ccccc45)sc3c(=O)n2C)c1	6.53% (inactive)
O=C(NCc1cccnc1)c1cc(C2CCCN(C(=O)CCCc3ccccc3)C2)on1 (configuration not stated)	0.26% (inactive)
COc1cc(C2C3=C(CCCC3=O)OC3=C2C(=O)CCC3)ccc1OCC(=O)Nc1ccccc1	-1.3% (inactive)
CCOc1ccc(NC(=O)COc2ccc(C(=O)NC3CCCc4ccccc43)cc2OC)cc1 (configuration not stated)	9.26% (active)
COc1cc(NC(=O)c2cncc(-c3ccc(C#N)cc3)c2)cc(C(=O)Nc2cccc(C(F)(F)F)c2)c1	2.04% (inactive) and 10.5% (active)
CC(=O)N1CCN(C(=O)c2cc(-c3ccc(C)o3)nc3ccccc23)CC1	-2.54% (inactive)
CCCCN(C=O)c1c(CC)nc2c(OCc3ccccc3C(=O)OC)cccn12	0.49% (inactive)
COc1ccc(-c2noc(C(C)NS(=O)(=O)c3ccc(NC(C)=O)cc3)n2)cc1 (configuration not stated)	-3.52% (inactive)
COC(=O)c1ccc(Sc2ccc(F)cc2)c(N)c1	-1.17% (inactive)
CCCC(=O)N1CCC1(C)C(=O)NCc1ccc(C(C)C)cc1 (configuration not stated)	1.64% (inactive)
Cc1ccc(-n2c(SCC(=O)Nc3ccc4c(c3)OCO4)nnc2-c2ccccn2)cc1	1.14% (inactive)
Cc1ccc(Nc2nnc(SC(C)C(=O)NC3CC3)s2)cc1 (configuration not stated)	1.11% (inactive)

Compound	activation
CN(C(=O)CCN1C(=O)/C(=C/c2ccccc2F)SC1=S)C1CCS(=O)(=O)C1 (configuration not stated)	-1.67% (inactive)
O=C(CSc1nc2ccccc2c(=O)n1Cc1ccc(F)cc1)NCC1CCCO1 (configuration not stated)	-0.86% (inactive)
CC(=O)c1ccc(N2CCN(C(=O)CCNC(=O)Cn3ccc4ccccc4c3=O)CC2)cc1	2.35% (inactive)
CN(C)CCNC(=O)c1cccc(-c2cnc3c(NC=O)cc(-c4cccc(C(F)(F)F)c4)cn23)c1	13.3% (active)
N#C/C(=C(/O)COC(=O)COc1ccc(Cl)cc1)c1nc2ccccc2[nH]1	14.5% (active)
CCOc1ccc(/C=C/C(=O)OCC(=O)c2ccccc2OC)cc1OC	12.9% (active)
O=C(Nc1nnc([C@H]2C[C@H](O)[C@@H](CO)O2)s1)c1cccc(Cl)c1	0.51% (inactive)
COc1cccc(NC(=O)C2(C)CCN2C(=O)CCC2CCCC2)c1 (configuration not stated)	2.96% (inactive)
COc1cc(/C=N/NC(=O)Nc2ccccc2)ccc1OCCOc1ccccc1C	21.2% (active)
CCCOc1ccc(/C=N/NC(=O)C2CC2)c(OCCC)c1	0.66% (inactive)
S=C(NCCCc1cnc[nH]1)NCCCN(Cc1ccc(Cl)c(Cl)c1)c1ccc(Br)cn1	17.5% (active)
COc1ccc(CC(N)c2csc(NC(=O)NC(c3ccccc3)c3ccccc3)n2)cc1 (configuration not stated)	13.1% (active)
CCc1ccc(Nc2ncc3c(n2)CC(c2ccco2)CC3=O)cc1 (configuration not stated)	9.92% (active)
CCCCCC(=O)N1C[C@H](O)[C@@H](n2cc(COC(=O)c3ccccc3)nn2)C[C@@H]1c1ccc(C)cc1	0.09% (inactive)
Cc1cc2c(=O)n(C)c(SCC(=O)c3cc4ccccc4o3)nc2s1	-0.92% (inactive)
C#CCNC(=O)[C@H](Cc1ccc(C(=O)c2ccccc2)cc1)NC(=O)OC(C)(C)C	-0.75% (inactive)
CCc1nc2ccc(C(=O)N(C)CCN(C)C)cn2c1N(CC)CCOC	-1.01% (inactive)
CC(=O)Nc1cccc(-c2cc3nc(NCc4cccnc4)n(C)c(=O)c3s2)c1	0.57% (inactive)
OC(c1ccc(Cl)c(F)c1)c1ncc(-c2ccccc2Cl)[nH]1 (configuration not stated)	5.44% (inactive)
COc1ccc(NC(=O)C2=C(C)NC(=O)NC2c2ccccc2[N+](=O)[O-])cc1 (configuration not stated)	-2.18% (inactive)
Cc1csc(NC(=O)c2ccc(-c3ccc(Cl)cc3Cl)o2)n1	12.6% (active)
Cc1cccc(-c2cnc(C(O)c3ccc4ccccc4c3)[nH]2)c1 (configuration not stated)	3.46% (inactive)
COc1ccc2oc(-c3cccc(NC(=O)CSc4ccc(Cl)cc4)c3)nc2c1	5.84% (inactive)
